# FXN GAA850 act = increases GAA850 frataxin promoter reporter activity; AID 540364; 360,000 compounds, 0.56% hits; HEK293 lucGAA850 FXN promoter luciferase reporter, 24 h; percent of 10 µM SAHA response; activation, % at 6 µM;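 active = activation above the average of all compounds screened plus 3 SD, cutoff fixed separately per campaign, cut at about 7.5% in these data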;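 note: 0% = DMSO wells and 100% = 10 µM SAHA wells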
# DAX1 inh-1 = inhibitors of DAX1 repression of SF-1 activated StAR promoter | HEK293T StAR-luciferase reporter, SF-1/DAX-1 repression relief | inhibition, % at 6.8 µM | 370,000 compounds, 1.1% hits | AID 652010;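 active = inhibition above the mean over all tested compounds plus 3 SD, cut at about 3.6% in these data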;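 note: 0% = DAX-1 cells with DMSO and 100% = cells lacking DAX-1 with DMSO; higher inhibition means more luminescence from relief of DAX-1 repression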
# DAX1 inh-2 = inhibitors of human orphan nuclear receptor DAX1 (NR0B1); inhibition, % at 6.75 µM; 340,000 compounds, 0.99% hits; P51843; AID 504766; HEK293 Gal4-DAX1 luciferase reporter, luminescence;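 active = inhibition above the mean over all tested compounds plus 3 SD, cut at about 4.2% in these data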;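 note: 0% = DAX1-transfected cells with DMSO and 100% = empty-vector control cells with DMSO; inhibition shows as a rise in luminescence from relieved DAX1 repression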
# hgDAF12 agonist = agonists of H. glycines DAF-12 nuclear receptor | HEK293 GAL4-hgDAF12 UAS-luciferase reporter, agonist luminescence; normalized to butyrate control | activation, % at 6.8 µM | 370,000 compounds, 1.8% hits | AID 687014;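 active = activation above a cutoff set at the mean of all screened compounds plus 3 SD, cut at about 10% in these data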;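 note: 0% = DMSO wells and 100% = sodium butyrate wells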
# ssDAF-12 act = activates DAF-12 receptor from parasite S. stercoralis. HEK293 ssDAF-12/GRIP1 lit1-tk-luc reporter, luminescence; % of 3 µM dafachronic acid response. activation, % at 6.8 µM. 370,000 compounds, 1% hits. AID 652126;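 active = activation above the mean over all tested compounds plus 3 SD, cut at about 0.9% in these data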;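 note: 0% = DMSO-only wells and 100% = 3 µM delta7-dafachronic acid wells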
# hcDAF12 agonist = activators of H. contortus DAF-12 nuclear receptor | HEK293 hcDAF-12 lit1-tk-luc reporter, luminescence; 0% DMSO, 100% Δ7-dafachronic acid | activation, % at 6.8 µM | 370,000 compounds, 1.4% hits | AID 652067;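 active = activation above the mean of all tested compounds plus 3 SD, cut at about 5.5% in these data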;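 note: 100% = response to 3 µM Δ7-dafachronic acid high control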
# LXRb hcDAF ctr = LXR-beta agonism as hcDAF-12 counter-screen; 3,400 tested, under 10 active; activation, % at 6.8 µM; shares compounds with hcDAF12 agonist; AID 743027; HEK293 Gal4-LXR tk-luc reporter, luminescence, 24 h; normalized: DMSO 0%, positive control 100%;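 active = mean percent activation of the reporter above a cutoff set as the average over tested compounds plus their standard deviation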
# Target sequence (P55055 whole entry, looked up, the tested form may be a part): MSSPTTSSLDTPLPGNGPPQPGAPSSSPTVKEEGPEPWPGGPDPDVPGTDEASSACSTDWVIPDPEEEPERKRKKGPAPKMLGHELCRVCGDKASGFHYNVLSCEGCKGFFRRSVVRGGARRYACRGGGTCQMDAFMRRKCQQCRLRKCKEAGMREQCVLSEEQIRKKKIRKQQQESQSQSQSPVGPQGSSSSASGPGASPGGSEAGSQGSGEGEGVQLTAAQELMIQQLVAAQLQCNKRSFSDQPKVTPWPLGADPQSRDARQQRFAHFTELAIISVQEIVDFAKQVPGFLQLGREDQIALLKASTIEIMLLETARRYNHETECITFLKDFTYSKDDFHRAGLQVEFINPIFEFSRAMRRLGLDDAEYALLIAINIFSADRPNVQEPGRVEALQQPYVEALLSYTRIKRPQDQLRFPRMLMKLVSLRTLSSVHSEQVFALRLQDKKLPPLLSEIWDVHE
# hcDAF12 conf = confirmation of H. contortus DAF-12 agonists; activation, % at 6.8 µM; HEK293 hcDAF-12 lit1-tk-luc reporter, luminescence; % of Δ7-dafachronic acid response; 3,400 compounds, 61% hits; shares compounds with hcDAF12 agonist;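 active = mean activation across triplicate tests above the threshold derived from the earlier primary screen, cut at about 5.5% in these data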;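 note: 0% = DMSO only wells and 100% = 3 µM Δ7-dafachronic acid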
# * = called active by the depositor; . = not tested or not shown. Compounds with a hit are over-represented: about 4.5% of the library has one in this group of screens.
SMILES,FXN GAA850 act,DAX1 inh-1,DAX1 inh-2,hgDAF12 agonist,ssDAF-12 act,hcDAF12 agonist,LXRb hcDAF ctr,hcDAF12 conf
O=C(OCC#CCSc1nnc(-c2cccs2)o1)c1ccc(F)cc1,.,.,.,0,-1,1,.,.
Cc1csc(NC(=O)c2cccnc2Cl)n1,4,0,3,5,1.1*,8.7*,1,11*
O=C(O)c1cc(Br)ccn1,0,-1,1,1,-2,1,.,.
O=C(Nc1ccccc1)Nc1c(-c2ccccc2)nc2ncccn12,.,-1,.,-3,-1,-1,.,.
Cc1ccc(-n2nc3cc(C)c(N)cc3n2)cc1,3,3.9*,3,11*,2.5*,15*,2,16*
O=C(Nc1ccc2oc(=O)ccc2c1)c1cc2ccccc2o1,3,0,2,6,0,4,.,.
COc1ccc2nc(NC(=O)c3cccs3)sc2c1,4,1,.,12*,0,6.7*,2,7.2*
CCC[C@H]1[C@@H](N(C)Cc2cccs2)CC[C@@]23CCCN2C(=O)CCC[C@@H]13,.,.,.,2,-2,-3,.,.
Cc1ccc(-n2nnc(-c3nccn3C)n2)cc1,0,3,-3,7,0,6.9*,1,7.3*
O=C(NCCc1cccc(Cl)c1)c1cc([N+](=O)[O-])ccc1Cl,-2,-2,-3,-2,-2,6.7*,0,0
CN1C(=O)c2cc(NC(=O)Cc3cccs3)ccc2OC[C@@H]2O[C@@H](CC(=O)N[C@H]3CCN(Cc4ccccc4)C3)CC[C@@H]21,.,0,.,2,-1,-2,.,.
Cc1ccc(NCC(=O)N/N=C/c2cc3ccccc3nc2Cl)cc1,1,1,1,14*,2.0*,7.6*,0,5.6*
CC(C)C(C(=O)Nc1ccccc1F)N1C(=O)c2ccccc2C1=O (stereo not given),2,0,1,5,2.1*,8.0*,0,5
COc1cccc(C=NNc2nc3ccccc3s2)c1OC,-1,3.6*,6.8*,13*,0,7.6*,1,3
CCC[C@H]1CN(c2ccccc2)C(=O)[C@@H]1CC(=O)Nc1ccc(OC)cc1,-1,-1,2,-5,-2,-2,.,.
CCn1c(C)c(/C=N/Nc2nc3ccccc3s2)c2ccccc21,3,1,-1,11*,0,12*,0,4
Cc1ccc(NC(=O)c2ccc(F)cc2F)cc1,3,2,2,8,0,8.9*,1,4
COc1ccc(C(=O)N2CCCC(c3cc(C(=O)Nc4ccccc4)no3)C2)cc1 (stereo not given),2,2,.,2,0,1,.,.
O=C(Nc1ccc2ccccc2c1)c1ccccc1O,-1,0,-2,9,1.0*,7.8*,2,20*
CN(C)c1cccc(NC(=O)c2ccco2)c1,3,0,0,0,-1,6.7*,0,5
Cc1cc(C(=O)N2CCC2(C)C(=O)NS(=O)(=O)c2cccc(Cl)c2)nn1C (stereo not given),1,0,.,1,-1,0,.,.
O=C(Nc1nc2ccccc2[nH]1)Nc1ccccc1F,2,3,2,22*,4.8*,24*,2,20*
N#CC1(c2ccc(NC(=O)c3ccccc3F)cc2)CCCC1,3,3,0,23*,0,6.9*,2,6.6*
CC1CC(C)CN(C(=O)c2cccc(S(=O)(=O)NCc3ccccc3)c2)C1 (stereo not given),0,-1,1,-2,-1,-1,.,.
O=C(O)c1ccc(N/N=C/c2cccc3cccnc23)cc1,7,3,1,13*,2.0*,8.1*,1,7.9*
SMILES,FXN GAA850 act,DAX1 inh-1,DAX1 inh-2,hgDAF12 agonist,ssDAF-12 act,hcDAF12 agonist,LXRb hcDAF ctr,hcDAF12 conf
CCOc1ccc(NC(=O)Nc2cccs2)cc1,6,3,0,11*,1,7.3*,1,5
Cc1nc2ccccc2nc(C)c1=NO,4,4.1*,4,12*,1.0*,8.6*,0,4
Cc1cccc(C)c1NC(=O)C1(C)CN(S(C)(=O)=O)CC(=O)N1CCCn1ccnc1 (stereo not given),.,-1,.,5,0,-2,.,.
COCCn1c(SCC(=O)N2CCCCCC2)nc2c([nH]c3ccccc32)c1=O,1,1,1,3,0,7.2*,0,0
O=C(NC1=NCCS1)c1cc(-c2ccc(F)cc2)nc2ccccc12,2,0,0,2,-1,-2,.,.
C[C@H](O)[C@@H]1CN2CCc3c([nH]c4cccc(-c5ccccc5)c34)[C@@H]2C[C@@H]1N(C)C(=O)C1CCCCC1,.,-1,.,1,-1,-3,.,.
Cc1ccc(/C=C/c2nc3ccccc3s2)s1,-3,1,1,2,0,9.4*,1,19*
Cc1nc2cc(-c3ccccc3)nn2c(N)c1-c1ccccc1,-5,1,0,-2,-1,0,.,.
Clc1ccc(-c2cnn3c(-c4ccncc4)ccnc23)cc1,5,3,4,13*,0,7.2*,2,8.4*
Cc1ccc(-c2nc(NCCN3CCOCC3)c3ccccc3n2)cc1,4,2,2,11*,0,6.8*,0,6.4*
Cn1cccc1/C=C1\Cc2ccccc2C1=O,6,3.9*,4.3*,19*,1.7*,12*,2,9.4*
O=C(NCCc1cccc(Cl)c1)c1ccc(Cl)c([N+](=O)[O-])c1,-1,0,0,4,-2,0,.,.
NS(=O)(=O)c1ccc(CNC(=O)C(c2ccccc2)c2ccccc2)cc1,0,0,1,1,-1,-1,.,.
c1ccc2c(c1)oc1c(Nc3ccc4c(c3)OCCO4)ncnc12,2,4,0,12*,1,9.1*,1,6.4*
Cc1ccc(NC(=O)Nc2ccccc2)cc1[N+](=O)[O-],3,1,1,5,-2,7.5*,0,2
Cc1nn2c(=O)c(NC(=O)c3ccc(F)cc3)cnc2s1,3,-1,1,0,-1,-1,.,.
Cn1c(=O)c(C(=O)CN2CCc3ccccc32)c(N)n(Cc2ccccc2)c1=O,0,0,1,4,1,8.0*,0,2
O=C(NCCc1c[nH]c2ccccc12)OCc1cn(Cc2cc(F)ccc2F)nn1,.,-1,.,-3,-1,1,.,.
COc1cccc(NC(=O)Nc2ccncc2)c1,0,0,0,2,-1,6.8*,0,0
